# Active and inactive are the calls of the source.
# Assays:
# [1] = compounds binding Alexa647 anti-His antibody – biochemical, small-molecule microarray, 635 nm fluorescence, artefact control for SMM control protein annotation, primary screen (AID 1128); conditions: higher = more signal;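 note: score merges feature fluorescence with signal-to-noise for each printed compound spot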
# [2] = test system: Human papillomavirus type 1a E7 protein (residues 1-88); experiment: HPV1a E7 small-molecule binders, primary screen, biochemical, small-molecule microarray, residues 1-88, 635 nm (AID 1129); conditions: small-molecule microarray binding, fluorescence 635 nm; higher = more signal
# [3] = biological target: Focal adhesion kinase 1 (Homo sapiens) (UniProt Q05397); experiment: PTK2 protein binding on printed compound slides – biochemical, small-molecule microarray, 635/667 nm fluorescence, BSA, DTT, primary screen (AID 1130); conditions: 635 nm fluorescence, higher = more signal;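 note: composite of spot emission at 667 nm and signal to noise over triplicate slides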
# [4] = test system: Fibrinogen (Alexa647-labelled); experiment: Alexa647-fibrinogen binding to printed small molecules – biochemical, small-molecule microarray, 635/667 nm fluorescence, artefact control for SMM control-protein annotation, profiling panel (AID 1131); conditions: fibrinogen-A647 binding fluorescence, higher = more signal;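 note: z-score merges 667 nm fluorescence with per-spot signal-to-noise over triplicate slides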
# [5] = biological target: Follistatin (Homo sapiens) (UniProt P19883); experiment: FST protein binding to printed compounds – biochemical, small-molecule microarray, 635/667 nm fluorescence, primary screen (AID 1132); conditions: 635 nm fluorescence, higher = more signal
# [6] = biological target: Fibroblast growth factor 2 (Homo sapiens) (UniProt P09038); experiment: basic fibroblast growth factor binding to printed compounds – biochemical, small-molecule microarray, 635/667 nm fluorescence, primary screen (AID 1133); conditions: FGF2, fluorescence 635/667, higher = more signal
# [7] = JC-1 mitochondrial potential readout, lung cancer cells – cell-based, A549, JC-1 fluorescence, basal, 24 h, 100 nL, profiling panel (AID 1138); conditions: higher = more signal;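 note: A549 lung adenocarcinoma cells under basal conditions with no added stimulus; test concentration not given here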
# Lefty1 = Lefty1 protein binding to printed compounds – biochemical, small-molecule microarray, 635/667 nm fluorescence, primary screen (AID 1139); conditions: fluorescence 635/667, higher = more signal
# [8] = test system: wheat germ agglutinin (Triticum aestivum), Alexa647-labelled; experiment: Alexa647-WGA lectin binding to printed small molecules – biochemical, small-molecule microarray, 635/667 nm fluorescence, artefact control for SMM control-protein annotation, profiling panel (AID 1140); conditions: WGA-A647 binding, 635 nm fluorescence, higher = more signal;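 note: score merges 667 nm feature emission with signal to noise over triplicate slides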
# [9] = biological target: Luciferin 4-monooxygenase (Photinus pyralis) (UniProt P08659); experiment: inhibition of purified Photinus pyralis luciferase – biochemical, luminescence, purified enzyme, 2006 set, primary screen (AID 1141); conditions: purified firefly luciferase, SteadyGlo luminescence, 30 min; higher = more signal, called active from +8 up or from −8 down;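 note: cell-free assay with purified firefly luciferase at 100 ng per well in PBS; test concentration not given here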
# Luciferin 4-monooxygenase (Photinus pyralis), sequence (P08659 whole entry, looked up): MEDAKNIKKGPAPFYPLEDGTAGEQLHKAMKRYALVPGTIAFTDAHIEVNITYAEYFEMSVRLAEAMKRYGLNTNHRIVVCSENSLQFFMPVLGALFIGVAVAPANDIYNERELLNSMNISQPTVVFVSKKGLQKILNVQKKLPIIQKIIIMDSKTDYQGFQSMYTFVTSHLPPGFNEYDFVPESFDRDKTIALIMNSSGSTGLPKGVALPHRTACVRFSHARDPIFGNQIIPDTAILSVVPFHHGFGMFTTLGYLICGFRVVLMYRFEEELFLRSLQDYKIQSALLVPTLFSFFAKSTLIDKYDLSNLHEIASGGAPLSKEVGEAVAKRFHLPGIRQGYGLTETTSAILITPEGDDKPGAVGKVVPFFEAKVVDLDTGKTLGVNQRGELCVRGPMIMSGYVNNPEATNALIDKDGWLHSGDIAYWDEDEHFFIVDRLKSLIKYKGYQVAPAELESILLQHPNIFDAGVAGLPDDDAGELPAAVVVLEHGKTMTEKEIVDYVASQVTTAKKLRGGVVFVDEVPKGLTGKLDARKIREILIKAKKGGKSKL
# Follistatin (Homo sapiens), sequence (P19883 whole entry, looked up): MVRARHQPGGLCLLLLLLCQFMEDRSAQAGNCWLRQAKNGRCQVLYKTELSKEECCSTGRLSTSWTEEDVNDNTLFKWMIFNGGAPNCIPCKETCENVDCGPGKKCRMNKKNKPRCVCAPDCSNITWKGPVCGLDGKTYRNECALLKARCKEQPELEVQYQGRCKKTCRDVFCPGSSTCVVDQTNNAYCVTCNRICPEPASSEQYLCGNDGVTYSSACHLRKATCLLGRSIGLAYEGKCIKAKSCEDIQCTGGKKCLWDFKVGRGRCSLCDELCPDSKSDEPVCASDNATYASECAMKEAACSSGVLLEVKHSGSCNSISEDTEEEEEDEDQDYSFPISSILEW
# Focal adhesion kinase 1 (Homo sapiens), sequence (Q05397 whole entry, looked up): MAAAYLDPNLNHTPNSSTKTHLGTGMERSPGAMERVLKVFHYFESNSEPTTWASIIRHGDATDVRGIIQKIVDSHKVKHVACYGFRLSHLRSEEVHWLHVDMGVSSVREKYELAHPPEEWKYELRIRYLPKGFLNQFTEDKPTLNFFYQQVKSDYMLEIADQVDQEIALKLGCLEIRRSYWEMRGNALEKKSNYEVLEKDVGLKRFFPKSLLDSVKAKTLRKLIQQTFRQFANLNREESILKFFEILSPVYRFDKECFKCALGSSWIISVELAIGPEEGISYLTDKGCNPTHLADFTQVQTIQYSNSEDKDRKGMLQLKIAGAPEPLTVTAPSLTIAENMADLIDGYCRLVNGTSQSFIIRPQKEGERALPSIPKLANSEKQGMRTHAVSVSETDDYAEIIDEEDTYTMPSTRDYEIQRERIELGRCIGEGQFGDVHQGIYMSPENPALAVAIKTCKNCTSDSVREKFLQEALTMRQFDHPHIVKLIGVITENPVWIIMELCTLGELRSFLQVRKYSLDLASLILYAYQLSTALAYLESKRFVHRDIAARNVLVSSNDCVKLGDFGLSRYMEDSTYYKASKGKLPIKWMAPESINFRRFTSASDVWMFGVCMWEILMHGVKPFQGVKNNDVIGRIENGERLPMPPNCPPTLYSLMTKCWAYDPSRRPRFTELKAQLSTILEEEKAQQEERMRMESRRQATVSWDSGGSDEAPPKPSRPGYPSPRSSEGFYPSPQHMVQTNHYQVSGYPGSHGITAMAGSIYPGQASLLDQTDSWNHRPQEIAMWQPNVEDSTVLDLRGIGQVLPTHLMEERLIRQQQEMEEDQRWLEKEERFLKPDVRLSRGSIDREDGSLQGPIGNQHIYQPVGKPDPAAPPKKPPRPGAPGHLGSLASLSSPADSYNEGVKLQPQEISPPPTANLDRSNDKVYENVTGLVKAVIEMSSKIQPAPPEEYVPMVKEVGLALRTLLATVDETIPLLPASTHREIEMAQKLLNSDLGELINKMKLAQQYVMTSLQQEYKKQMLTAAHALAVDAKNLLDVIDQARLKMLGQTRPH
# Fibroblast growth factor 2 (Homo sapiens), sequence (P09038 whole entry, looked up): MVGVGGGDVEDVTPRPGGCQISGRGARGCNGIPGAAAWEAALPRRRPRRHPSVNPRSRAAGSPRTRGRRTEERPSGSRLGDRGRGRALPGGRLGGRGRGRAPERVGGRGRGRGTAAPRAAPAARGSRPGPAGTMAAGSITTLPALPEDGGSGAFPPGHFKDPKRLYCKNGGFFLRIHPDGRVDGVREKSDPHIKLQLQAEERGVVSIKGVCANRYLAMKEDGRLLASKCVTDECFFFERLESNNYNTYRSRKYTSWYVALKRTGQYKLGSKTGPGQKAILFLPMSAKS
Structure (SMILES),composite z-score [1],composite z-score [2],composite z-score [3],composite z-score [4],composite z-score [5],composite z-score [6],z-score [7],composite z-score (Lefty1),composite z-score [8],z-score [9]
COc1cccc(C)c1NC(=O)O[C@H]1[C@H](OC(=O)Nc2ccccc2-c2ccccc2)[C@@H](OC(=O)Nc2ccccc2-c2ccccc2)[C@@H](OC)O[C@@H]1CO,1,1.25,1.29,1.02,1.27,0.317,-0.158,0.719,0.55,-0.742 (inactive)
[N-]=[N+]=NCc1ccccc1[C@H]1OC(c2ccc(OCCCO)cc2)=N[C@@]1(Cc1ccccc1N=[N+]=[N-])C(=O)N1CCOCC1,0.574,1.21,0.993,1.04,0.526,-0.335,0.704,0.0349,1.07,-2.44 (inactive)
C=C(CCCC)C(=O)CC[C@@H](OC(C)=O)c1ccc(OCCO)cc1,1.51,-0.161,-0.162,-0.134,1.46,1.4,-0.275,1.69,-0.578,-1.4 (inactive)
C[N+](C)(C)CCCC[C@@H]1NC(=O)[C@H]2C[C@@H](C(=O)NCCCCCN)[C@@H](c3ccc(O)cc3)N2C1=O,3.32,1.21,0.599,1.04,1.39,1.66,0.729,1.7,1.36,-0.993 (inactive)
CCOC(=O)C1=CCC(c2ccncc2)N(S(=O)(=O)c2ccc(C)cc2)C1 (stereo not given),0.871,1.25,1.5,1.01,0.844,0.454,-0.497,0.353,0.829,-0.786 (inactive)
COCCCNC(=O)[C@@]1(Cc2ccccc2I)c2ccccc2C(=O)N(Cc2ccccc2C(F)(F)F)[C@H]1c1ccc(CO)cc1,0.611,0.742,-0.0483,0.0568,0.672,-0.742,0.104,-1.15,-0.107,0.636 (inactive)
CC1C2C(CCCO)=CC(C3C(=O)N(C)C(=O)C23)N1Cc1cccc(OC(F)(F)F)c1 (stereo not given),0.503,1.2,0.849,0.971,0.301,0.303,-0.703,0.286,0.877,-1.02 (inactive)
COCCOC(=O)N1C(=O)[C@@]2(c3cc(C#CC4(O)CCCCCC4)ccc31)[C@H](C(N)=O)[C@H]1C(=O)O[C@H](c3ccccc3)[C@H](c3ccccc3)N1[C@@H]2c1ccc(OCCO)cc1,2.19,1.21,0.428,0.95,1.34,0.888,-1.71,0.673,1.11,-1.03 (inactive)
CN(C)C(=O)[C@]1(CCS(=O)(=O)c2ccccc2)N=C(c2ccc(OCCCO)cc2)O[C@@H]1c1ccccc1CN=[N+]=[N-],2.64,1.26,1.08,0.994,0.983,1.45,-0.381,-0.421,0.774,-0.345 (inactive)
COC(=O)[C@@]1(Cc2ccc(F)cc2)[C@H]2c3cc(C(=O)N4CCCC4)n(Cc4ccc(OC(F)(F)F)cc4)c3C[C@H]2CN1C(=O)c1ccccc1,-0.509,1.05,0.415,-0.276,-0.752,-0.685,0.559,-1.69,0.135,1.38 (inactive)
COC(=O)[C@@]1(Cc2ccc(F)cc2)[C@@H]2C(=CC(=O)[C@H]2CC(=O)C(=O)N2CCCC2)CN1C(=O)c1ccccc1,0.323,1.24,0.348,0.998,1.26,0.674,0.711,0.903,1.23,-8.12 (active)
COc1ccc([Si](C)(C)[C@H]2[C@H](CC(=O)N(CCO)Cc3ccccc3)O[C@@]3(C(=O)N(c4ccccc4)c4ccccc43)[C@@H]2C)cc1,1.2,1.11,0.207,0.743,1.1,0.679,-0.23,0.83,0.135,-0.429 (inactive)
CCCCC(=C=CC[C@@H](O)c1ccccc1OCCO)C[C@@H](O)c1ccccn1,-0.242,0.451,0.36,0.296,0.638,0.356,0.969,0.699,-0.306,-0.96 (inactive)
COC(=O)C(CC#Cc1ccc2c(c1)[C@]1(C(=O)N2)[C@H](C(=O)N2CCN(c3ncccn3)CC2)[C@H]2C(=O)O[C@H](c3ccccc3)[C@H](c3ccccc3)N2[C@@H]1c1ccc(O)cc1)C(=O)OC,1.19,1.25,0.904,0.951,1.43,1.57,-0.877,1.03,1.36,-0.178 (inactive)
C=CCNC(=O)[C@@H]1[C@H]2C(=O)O[C@H](c3ccccc3)[C@H](c3ccccc3)N2[C@H](c2ccc(O)cc2)[C@@]12C(=O)Nc1ccc(C#CC3=CCCCC3)cc12,0.844,1.18,0.721,0.668,1.24,0.494,0.22,1.43,1.06,-0.806 (inactive)
COCCOC(=O)N1C(=O)[C@@]2(c3cc(C#CCCO)ccc31)[C@H](c1ccc(O)cc1)N1[C@H](c3ccccc3)[C@H](c3ccccc3)OC(=O)[C@H]1[C@@H]2C(=O)NC[C@H](O)c1ccccc1,2.05,1.2,0.553,0.0868,1.17,0.767,-0.703,0.958,-0.333,-1.52 (inactive)

Structure (SMILES),composite z-score [1],composite z-score [2],composite z-score [3],composite z-score [4],composite z-score [5],composite z-score [6],z-score [7],composite z-score (Lefty1),composite z-score [8],z-score [9]
CS(=O)(=O)CCOC(=O)C1=CC(CCCO)=CC(C2CC2)N(Cc2sc3ccccc3c2Cl)C=C1C(=O)OCCS(C)(=O)=O (stereo not given),2.14,1.04,0.435,0.753,1.3,0.897,0.995,1.23,1.03,-1.14 (inactive)
CN1C(=O)C2C(C1=O)C1C=C(CCCO)C2C(C2CC2)N1C (stereo not given),-0.194,-0.404,0.813,-1.04,-0.39,0.628,0.772,-0.991,0.0425,-0.224 (inactive)
O=C1N(Cc2ccccc2)c2ccccc2C[C@@]12N=C(c1ccc(OCCCO)cc1)O[C@H]2c1ccccc1,1.81,1.13,0.791,0.209,1.33,1.39,-0.518,0.309,0.294,-2 (inactive)
COc1ccc(C#Cc2ccc3c(c2)[C@]2(C(=O)N3)[C@H](c3ccccc3OCCO)N3[C@H](c4ccccc4)[C@H](c4ccccc4)OC(=O)[C@H]3[C@@H]2C(=O)NC[C@H](O)c2ccccc2)cc1,1.05,1.14,1.31,0.848,1.27,1.62,-1.25,1.06,0.319,0.412 (inactive)
CCCCN1CC=CC23O[C@@H]4/C=C\CCC(C)OC(=O)C4[C@H]2C(=O)N(CCO)[C@@H]3C1=O (stereo not given in full),3.24,-0.424,0.548,-1.18,-0.531,-1.49,-0.145,0.0422,-0.169,1.1 (inactive)
O=C(CS)NCCCCCCNC(=O)[C@H]1C[C@H]2C(=O)NCC(=O)N2[C@H]1c1cccc(OCCO)c1,1.64,0.245,0.128,0.65,1.35,1.56,-0.698,0.47,-0.152,0.057 (inactive)
CN(C)CCCC[C@@H]1NC(=O)[C@H]2C[C@@H](C(=O)NCCCCCCNC(=O)CS)[C@@H](c3cccc(OCCO)c3)N2C1=O,1.17,0.593,0.292,0.511,0.52,1,0.115,-0.673,-0.115,0.117 (inactive)
[N-]=[N+]=Nc1ccccc1C[C@]1(C(=O)N2CCCCC2)N=C(c2ccc(OCCCO)cc2)O[C@H]1c1ccccc1,2.69,1.2,0.307,0.934,1.26,1.38,-0.0876,0.225,1.22,-1.99 (inactive)
CC[C@H]1C2=C3C(CC[C@H]4C(OCc5ccc(F)cc5C(F)(F)F)OC[C@](C)([C@@H]34)N(C(=O)OC(C)(C)C)C2)C(COC(C)=O)C1COC(C)=O (stereo not given in full),1.3,1.17,0.178,0.945,0.165,-1.19,1.74,-0.256,0.509,1.17 (inactive)
O=C1OC[C@@H](c2ccccc2)n2cc(/C=C/c3ccccc3)cc21,0.353,-0.58,-0.102,0.5,-0.324,-0.574,-0.512,-0.0599,-0.328,0.287 (inactive)
CN1C(=O)C2C=CC(C(O)COCc3ccccc3)N(Nc3ccc([N+](=O)[O-])cc3[N+](=O)[O-])C2C1=O (stereo not given),-1.08,1.08,0.903,-0.428,-0.232,0.41,1.89,-0.798,0.333,-1.05 (inactive)
COc1ccc([Si](C)(C)[C@@H]2[C@@H](CC(=O)N3Cc4ccccc4C[C@H]3CO)O[C@]3(C(=O)N(Cc4ccc(I)cc4)c4ccccc43)[C@H]2C)cc1,0.521,0.963,0.0916,0.838,1.59,1.65,-0.26,1.58,0.373,0.798 (inactive)
C=CCNC(=O)[C@H]1[C@@H]2C(=O)O[C@@H](c3ccccc3)[C@@H](c3ccccc3)N2[C@@H](c2ccc(O)cc2)[C@]12C(=O)N(C(=O)OCCOC)c1ccc(C#Cc3ccc(OC)cc3)cc12,0.91,1.13,0.319,0.658,0.751,0.817,-1.33,0.402,0.58,0.39 (inactive)
[N-]=[N+]=NCc1ccccc1C[C@]1(C(=O)N2CCCCC2)COC(c2ccc(OCCCO)cc2)=N1,1.13,1.07,0.401,0.932,0.687,0.765,2.45,-0.432,0.827,-1.71 (inactive)
CCOC(=O)C[C@H]1[C@H](OC(=O)c2cc3ccccc3oc2=O)[C@@H](NC(=O)c2ccc(-c3ccccc3)cc2)c2cc(OCCCO)ccc2N1C(=O)Cc1ccc(OC)cc1,0.396,1.19,0.414,0.522,0.679,1.41,-0.424,0.907,0.266,0.853 (inactive)

# — PubChem BioAssay
